KAT2A inh – GCN5L2 (KAT2A) acetyltransferase inhibition. Q92830. GCN5L2 HAT assay, ThioGlo1 CoA-SH fluorescence. Potency, µM (doses to about 58.9 µM), without a hit: top-dose activity change, negative = inhibition, hits mostly inhibitors. 390,000 compounds, 0.21% hits
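Preincubate 20nM GCN5L2 with compound 15 min, RT → add 50uM ThioGlo1 + 75uM H3(1-25) + 70uM acetyl-CoA → read fluorescence 0 and 20 min. Primary qHTS; fluorescent artifacts likely.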
TDP1 block – blocks human tyrosyl-DNA phosphodiesterase 1 | Potency, µM (top dose mostly 130 µM), inactives show top-dose activity change, negative = inhibition, actives largely listed as inhibitors | recombinant TDP1, AlphaScreen DNA substrate cleavage | AID 485290 | Q9NUW8 | 350,000 compounds, 0.28% hits; note: nearly all actives have a fitted effect of over 40% in size
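Compounds were preincubated with Tdp1 (1 nM final) for 15 min at room temperature before substrate (15 nM final) started a 5 min reaction; beads (10 ug/ml final) were then added for 10 min before AlphaScreen detection.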
VDR inh – vitamin D3 receptor (human) inhibition; Potency, µM, for inactives: max response, negative = inhibition, actives largely listed as inhibitors; VDR-SRC2-3 peptide fluorescence polarization, 2 h; P11473; 400,000 compounds, 0.93% hits
Target sequence (P11473 whole entry, looked up): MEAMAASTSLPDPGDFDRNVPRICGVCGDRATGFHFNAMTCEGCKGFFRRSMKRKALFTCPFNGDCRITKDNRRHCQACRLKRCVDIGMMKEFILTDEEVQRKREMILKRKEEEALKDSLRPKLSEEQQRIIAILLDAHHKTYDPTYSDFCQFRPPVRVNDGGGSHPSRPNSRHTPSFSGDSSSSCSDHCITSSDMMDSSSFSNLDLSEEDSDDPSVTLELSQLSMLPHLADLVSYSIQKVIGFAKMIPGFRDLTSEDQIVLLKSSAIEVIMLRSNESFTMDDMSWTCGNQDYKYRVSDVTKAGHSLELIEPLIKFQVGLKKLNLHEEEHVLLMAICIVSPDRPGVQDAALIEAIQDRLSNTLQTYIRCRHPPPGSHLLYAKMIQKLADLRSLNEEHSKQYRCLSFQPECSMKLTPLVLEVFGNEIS
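The screen uses fluorescence polarization to detect compounds that interfere with recruitment of the SRC2-3 coactivator peptide to VDR; plates are read after 2 h at room temperature.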
TDP1 cell CPT – growth inhibition of DT40 Tdp1-/-;hTDP1 cells with camptothecin (screen for TDP1 inhibitors); chicken DT40 Tdp1-/-;hTDP1 cells + 20 nM CPT, ATP luminescence, 48 h; Potency, µM (top dose mostly 46.2 µM), for inactives: at the highest dose activity change, negative = growth inhibition, most hits filed as inhibitors; 420,000 compounds, 12% hits; note: nearly all actives have a fitted effect of over 55% in size
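Chicken DT40 Tdp1-/- cells stably complemented with human TDP1 were seeded at 400 cells/well in medium containing 20 nM camptothecin, exposed to pin-transferred compounds, and grown at 37 °C for at least 48 hr. Viability was read as ATP luminescence.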
PLK1 PBD block – blocks phosphopeptide binding to human PLK1 polo-box domain. P53350. Plk1 PBD binding of FITC phosphopeptide, fluorescence polarization. Potency, µM, for inactives: max response, negative = inhibition, usual class: inhibitors. 360,000 compounds, 2.8% hits. AID 720504; note: series mostly up to about 57 µM; nearly all actives have a fitted effect of over 65% in size
TDP1 cell noCPT – qHTS for Inhibitors of human tyrosyl-DNA phosphodiesterase 1 (TDP1): qHTS in cells in absence of CPT; Potency, µM (titrated, usually from 46.2 µM), for the others: at the highest dose activity change, negative = growth inhibition, hits mostly inhibitors; 420,000 compounds, 15% hits; DT40 Tdp1-/- hTDP1 cells, no CPT, ATP luminescence, 48 h; note: nearly all actives have a fitted effect of over 55% in size
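Luminescent ATP content (CellTiter-Glo) served as the growth readout. Knockout chicken DT40 cells expressing human TDP1 were exposed to compounds without camptothecin for a minimum 48 hr at 37 °C.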
* marks the source's active call; other numbers are inactive results; ? = inconclusive; · = not tested or not shown; [ ] = another dose, or the depositor's remark. The list is not random: actives were taken first. Their share in the collection is about 18%. Calls come from the whole dose curve; as a rule, active = well fitted curve in the direction sought with a large enough effect; inconclusive = small, poorly fitted or top-dose-only effect, or another doubt; inactive = no such curve, though single readings can be large; an effect the other way counts as inactive or inconclusive. % is set by controls: 0 for no effect and ±100 for the full control effect; potency is the fitted concentration of half-maximal effect.

SMILES | KAT2A inh | TDP1 block | VDR inh | TDP1 cell CPT | PLK1 PBD block | TDP1 cell noCPT
CCOC(=O)c1[nH]c(C)c(C(=O)Nc2cc(Cl)ccc2C)c1C | -6% | 9% | -9% | 0.15µM* | 0% | 0.16µM*
COc1ccc(CNc2ncnc3ccc(-c4c(C)noc4C)cc23)cc1 | · | 13% | · | · | · | ·
Cc1ccc(-c2cccc(NC(=O)C3C4C=CC(C4)C3C(=O)O)c2)o1 (stereo unspecified) | -3% | 7% | -8% | ? | ? | ?
COc1ccc(CC(=O)Nc2cccc(S(=O)(=O)N3CCCCCC3)c2)cc1OC | -5% | 7% | -16% | 6.5µM* | -3% | 7.3µM*
CCOC(=O)C(C)Sc1nc(=O)n2ccccc2n1 (stereo unspecified) | 0% | 0% | -13% | ? | 24µM* | ?
CC(C)c1ccc2c(c1)NC(c1ccc(F)cc1)=NC(c1cccs1)=N2 | -13% | 12% | 13% | ? | · | ?
COc1cccc(N2CC(O)=C(c3nc4ccccc4s3)C2=N)c1 | -2% | 5% | -11% | 1.6µM* | -12% | 1.5µM*
COc1ccc(NC(=O)c2cccc(NC(=O)c3ccccc3)c2)cc1 | -2% | · | 27% | -35% | -10% | ?
COc1cccc(Cn2ncc3c4sc(Br)cc4n(C)c3c2=O)c1 | 7% | · | · | · | · | ·
COc1ccc2c(c1)n([O-])c1c([n+]2=O)CCC1 | -12% | · | -20% | -23% | -17% | 17%
Nc1nc(NCc2ccc(F)cc2)c2[nH]cnc2n1 | · | 2% | 9% | -3% | · | -13%
COCC1CCCN(C(=O)c2cc(COc3ccc4ncccc4c3)on2)C1 (stereo unspecified) | 0% | 1% | 10% | 7.3µM* | -3% | 5.8µM*
CCc1cccc(NC(c2ccccc2)c2nnc(-c3ccccc3F)o2)c1 (stereo unspecified) | -10% | -5% | -7% | ? | · | 21µM*
CC1CCCCC1NC(=O)C1CCC(CNc2c(N3CCCCC3)c(=O)c2=O)CC1 (stereo unspecified) | 18% | · | -1% | -7% | -10% | 2%
Cc1ccc(CN2CCN(Cc3ccc4cc(F)ccc4n3)CC2CCO)o1 (stereo unspecified) | -4% | 6% | -6% | -1% | -14% | -12%
CSc1cccc(NC(=O)CN(C)S(=O)(=O)c2ccc(C)cc2)c1 | -5% | 7% | 6% | ? | -6% | 16µM*
CCC1CN(C(=O)Nc2cccc3c2CCCC3)c2cc(C)ccc2O1 (stereo unspecified) | -1% | 5% | 8% | ? | · | ?
Cc1noc(C)c1COc1ccccc1C(=O)N1CCN(S(=O)(=O)c2ccc(C(C)C)cc2)CC1 | · | · | · | ? | 0% | 16µM*
CCOc1ccccc1NC(=O)N1CCC(N2CCN(Cc3ccccc3)C(=O)C2=O)CC1 | 2% | 4% | 6% | -16% | · | 2%
CCC(C)NC(=O)c1ccc2c(=O)n3c(nc2c1)CCCCC3 (stereo unspecified) | 0% | -4% | -1% | 18% | · | -11%
N#Cc1c(N2CCN(C(=O)c3ccco3)CC2)nc(-c2ccccc2)c2c1CCCC2 | -14% | 6% | -9% | 26µM* | -15% | ?
COc1ccc2[nH]c(=O)c3c(c2c1)OC(C)(C)C=C3 | 1% | -5% | -3% | 15µM* | -13% | 15µM*
N#Cc1ccccc1OCC(=O)Nc1ccccc1C(=O)NC1CC1 | -3% | -4% | 2% | 6% | 4% | -24%
COc1ccccc1NC(=O)CNC(=O)CC12CC3CC(CC(C3)C1)C2 | -2% | -9% | -23% | 1.6µM* | -9% | -70%
CC(C)(C)n1nnnc1C(c1cccs1)N(Cc1ccccc1)Cc1ccco1 (stereo unspecified) | -12% | 1% | -7% | ? | -9% | 16µM*
SMILES | KAT2A inh | TDP1 block | VDR inh | TDP1 cell CPT | PLK1 PBD block | TDP1 cell noCPT
CCC1=Nc2cc(C(=O)NCCCOC)ccc2Sc2ccccc21 | -4% | 10% | 4% | 1.5µM* | -13% | 1.2µM*
COc1ccc(OCc2nc3ccccc3n2Cc2ccc(C(C)(C)C)cc2)cc1 | -8% | · | -2% | ? | · | ?
O=C(NN1C(=O)c2ccccc2C1=O)c1ccc2c(c1)C(=O)N(CC1CCCO1)C2=O (stereo unspecified) | -19% | · | 5% | -11% | 2% | -14%
CC(=O)N1CCc2c(sc3c2c(=O)n(CCc2ccccc2)c(=O)n3Cc2ccc(F)cc2)C1 | -14% | 3% | -17% | 18µM* | · | 8.2µM*
CSc1ccc(CN2CCC(n3nccc3NC(=O)c3ccccc3C)CC2)cc1 | -7% | 6% | -21% | ? | 30µM* | ?
COc1ccc(C(=O)O/N=C/c2ccc(S(=O)(=O)c3ccc(Cl)cc3)nc2)cc1 | · | · | 0% | 4% | -9% | -8%
Cc1ccccc1CNS(=O)(=O)c1c(C)[nH]c(C)c1C(=O)N1CCCCC1 | -3% | 3% | -25% | ? | 27µM* | -1%
CCC(=O)N(CCC(c1ccccc1)c1ccco1)Cc1cccs1 (stereo unspecified) | -11% | 5% | ? | 16µM* | -22% | 21µM*
CC(=O)Cn1c(N2CCC(Cc3ccccc3)CC2)nc2c1c(=O)[nH]c(=O)n2C | -2% | 1% | 7% | ? | -7% | 16µM*
Cc1ccc(C(=O)/C=C/c2cn(CC(O)CN3CCCCCC3)c3ccccc23)cc1 (stereo unspecified) | -11% | 8% | 8% | 12µM* | · | 21µM*
COc1ccc(-n2c(O)cnc2Nc2nc(C)cc(C)n2)cc1OC | -4% | -8% | 6% | -11% | -4% | -1%
CC[C@H](C)/C=C(C)/C=C/C1=CC2=CC(=O)[C@]3(C)OC(=O)[C@@H](C(C)=O)[C@@H]3C2=CO1 | -8% | 5% | ? | 2.1µM* | -26% | -76%
CC(C)(C)c1ccc(S(=O)(=O)N2CCN(c3nc(-c4ccccc4)nc4ccccc34)CC2)cc1 | · | 1% | 2% | -19% | · | -23%
COc1ccccc1C1CN(Cc2cnn(C)c2C)Cc2ccccc2O1 (stereo unspecified) | · | · | · | -2%[9.04 µM] | · | -21%
CCOC(=O)C1=C(N)OC2=C(C(=O)CCC2)C1c1ccccc1OC (stereo unspecified) | 9% | -2% | 27% | 0% | -6% | 14%

Compound activity as filed in PubChem.
